Compound activity (PubChem BioAssay)
An excerpt weighted towards active compounds, which were near 1.8% of everything screened.
PHOSPHO1 block: PHOSPHO1 (human) inhibition. AID 1565. recombinant PHOSPHO1, absorbance phosphatase assay. Q8TCT1. 290,000 compounds, 1.1% hits. inhibition, % at 13.3 µM; in the data active = inhibition above about 60%
Target sequence (Q8TCT1 whole entry, looked up): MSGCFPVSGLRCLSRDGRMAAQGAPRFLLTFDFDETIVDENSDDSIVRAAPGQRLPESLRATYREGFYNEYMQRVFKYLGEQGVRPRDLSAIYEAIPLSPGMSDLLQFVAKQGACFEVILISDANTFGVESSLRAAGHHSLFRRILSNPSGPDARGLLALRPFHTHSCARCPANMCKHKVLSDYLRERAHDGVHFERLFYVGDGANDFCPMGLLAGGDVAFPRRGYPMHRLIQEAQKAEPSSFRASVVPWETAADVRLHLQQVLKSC
SUMO HTRF inh: inhibitors of human SUMOylation (UBC9); HTRF SUMOylation assay, SAE1/SAE2 + UBC9, in vitro; inhibition, % at 35 µM; 290,000 compounds, 0.36% hits; AID 2006; in the data active = inhibition above about 50%, passing the limit was not always enough
Target sequence (P63279 whole entry, looked up): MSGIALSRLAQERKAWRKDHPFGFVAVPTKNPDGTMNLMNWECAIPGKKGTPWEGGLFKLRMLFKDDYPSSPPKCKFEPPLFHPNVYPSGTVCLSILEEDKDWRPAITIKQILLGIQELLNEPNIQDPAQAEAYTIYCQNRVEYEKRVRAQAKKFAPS
p-CIP stab down: lowers stability of the mouse p/CIP coactivator protein; Q05BA5; F442A p/CIP-EGFP cells, EGFP fluorescence, 16 h; decrease of EGFP signal, % at 10 µM; 290,000 compounds, 0.01% hits; AID 1984;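 active = EGFP signal decrease of at least 30% at 10 µM or well 3 SD below plate mean, unless failing retest; inactive = the rest, including hits failing retest or dose response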
NadD block: NadD (S. aureus) enzyme inhibition. purified NadD enzyme, colorimetric absorbance read-out. inhibition, % at 20 µM. 360,000 compounds, 0.78% hits; in the data active = inhibition above about 26%
Each line names hits and unclear results; the compound was inactive in the other large screens.

Cc1ccc(-c2nnc(SCc3nc4ccccc4[nH]3)n2Cc2ccco2)cc1	PHOSPHO1 block 93.6
Cc1ccc(C2=NN(C(=O)c3cccs3)C(c3ccccc3O)C2)cc1 (centres undefined)	none
CCc1ccc2c(F)cccc2n1	none (no result: PHOSPHO1 block, SUMO HTRF inh, p-CIP stab down)
Cc1ccc(NC(=O)CN2C(=O)S/C(=C\c3ccc(-c4cccc(C(=O)O)c4C)o3)C2=O)cc1C	NadD block 34.8 (no result: SUMO HTRF inh)
O=C1[C@H]2[C@@H](c3ccc(C(F)(F)F)cc3)N[C@]3(CCCN(Cc4ccc(F)cc4)C3=O)[C@H]2C(=O)N1Cc1ccccc1	none (no result: PHOSPHO1 block, SUMO HTRF inh, p-CIP stab down)
O=C(CSc1cccc2cccnc12)Nc1cc(C(=O)O)cc(C(=O)O)c1	none
Oc1cccc2cc3cccc(O)c3c(O)c12	NadD block 70.0
CCn1c(-c2cc(-c3cccc(OC)c3)nc3ccccc23)n[nH]c1=S	PHOSPHO1 block 92.2
CC(=O)N1N=C(c2ccncc2)OC12CCCCCC2	none
COC1(c2ccccc2)NC(=S)NN=C1c1ccccc1 (centres undefined)	PHOSPHO1 block 75
Cc1cccc(-c2nnc(SCc3nc4ccccc4[nH]3)n2Cc2ccco2)c1	PHOSPHO1 block 83.1
COc1ccc(/C=C(\C#N)c2nc3ccccc3[nH]2)cc1O	none
Cc1ccc2oc(-c3ccc(C)c(NC(=O)Cc4cccs4)c3)nc2c1	SUMO HTRF inh 56
CC(=O)Nc1ccc(NC(=O)CN(c2ccc([N+](=O)[O-])cc2)S(=O)(=O)c2ccccc2)cc1	PHOSPHO1 block 67
CN(C)C(=O)COC(=O)c1ccccc1Sc1ccccc1C#N	PHOSPHO1 block 68.1
CC(=O)Oc1ccc2c(c1)C(=O)CCCCCC(=O)O2	none (no result: PHOSPHO1 block, SUMO HTRF inh, p-CIP stab down)
O=C(NCc1cccc(C(F)(F)F)c1)c1ccc2sc(C3=C[C@@H](O)[C@@H](O)[C@@H](CO)O3)nc2c1	none (no result: PHOSPHO1 block, SUMO HTRF inh, p-CIP stab down)
O=C(Nc1ccc2c(c1)CCC2)c1cc(S(=O)(=O)N2CCN(c3ccccc3)CC2)ccc1Cl	NadD block 32
Cc1cccc(C)c1OCC(=O)N=Nc1c(O)[nH]c2ccc(Br)cc12	SUMO HTRF inh 59
O=C(CN(c1cccc(Br)c1)S(=O)(=O)c1ccccc1)N/N=C/c1cc([N+](=O)[O-])ccc1O	NadD block 47 (no result: PHOSPHO1 block, SUMO HTRF inh, p-CIP stab down)
O=c1cc2oc3cc(O)c(O)cc3c(-c3ccccc3O)c-2cc1O	SUMO HTRF inh 85.3, NadD block 45.7
CC1=CNC(=O)CC(C)(C)C1	none (no result: PHOSPHO1 block, SUMO HTRF inh, p-CIP stab down)
O=C(/C=C/c1ccco1)NC(=S)Nc1ccc(N2CCCC2)cc1	SUMO HTRF inh 60.2
N#Cc1cccc(C(c2nnnn2C2CCCC2)N2CCCCCC2)c1 (centres undefined)	PHOSPHO1 block 62.3
CCn1c(-c2ccccc2)csc1=Nc1ccc(S(=O)(=O)O)cc1	none
C[C@H]1COc2cccc(N3CCC[C@@H]3CO)c2S(=O)(=O)N1	none (no result: PHOSPHO1 block, SUMO HTRF inh, p-CIP stab down)
S=C(c1ccccc1)N1CCN(c2ccccc2)CC1	none (no result: PHOSPHO1 block, SUMO HTRF inh, p-CIP stab down)
CCOc1ccc(S(=O)(=O)N2CCOCC2)cc1NC(=O)CCN1C(=O)NC2(CCCC2)C1=O	none (no result: PHOSPHO1 block, SUMO HTRF inh, p-CIP stab down)
CC1Cc2ccccc2N1Cc1nc2cc(Cl)ccc2c(=O)[nH]1 (centres undefined)	none
O=S1(=O)CC(O)C(NCCO)C1 (centres undefined)	PHOSPHO1 block 65
CN1CCN(c2cc(N3CCN(C(=O)c4ccco4)CC3)c3c4c(onc24)-c2ccccc2C3=O)CC1	NadD block 34
FC(F)(F)c1ccccc1Cc1c(-c2cccc(Br)c2)nc2c3ccccc3ccn12	none (no result: PHOSPHO1 block, SUMO HTRF inh, p-CIP stab down)
CCCCn1c(-c2ccc([N+](=O)[O-])cc2)n[nH]c1=S	PHOSPHO1 block 102.3
COc1ccc(CN(C)CCCn2cnc3c(SC)ncnc32)cc1OC	none (no result: PHOSPHO1 block, SUMO HTRF inh, p-CIP stab down)
Cc1ccccc1C(=O)NNC(=S)NC(=O)COc1ccccc1	PHOSPHO1 block 97.4
CCn1c(-c2ccc(Cl)cc2)n[nH]c1=S	PHOSPHO1 block 70.9
C=CCN=c1scc(-c2ccco2)n1/N=C/c1ccc(O)c(O)c1O	none
Cc1cc(NC(=O)CSc2nc3cc(C(=O)NCCCOC(C)C)ccc3c(=O)n2Cc2ccco2)no1	SUMO HTRF inh 50
Oc1ccccc1C(Nc1nccs1)c1ccc2cccnc2c1O (centres undefined)	NadD block 37
Cc1ccccc1N1CCN(C2=NC(=O)/C(=C/c3cn[nH]c3-c3ccccc3)S2)CC1	NadD block 41
Cc1cccn2c(=O)c3cc(C(=O)NCc4cccnc4)c(=N)n(C(C)C)c3nc12	none
CCCCC#Cc1cncc(C(=O)NN)c1	none
Cc1cccc(C)c1NC(=O)C1c2ccccc2OCC(=O)N1Cc1ccco1 (centres undefined)	none (no result: PHOSPHO1 block, SUMO HTRF inh, p-CIP stab down)
